PubChem BioAssay

assay: growth modulation of vineyard yeast isolate – strain RM11-1a, OD600, basal, 24 h, primary screen (AID 1177);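 further: cultures grown under basal conditions with no added stressor; test concentration not given here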; conditions: S. cerevisiae RM11-1a growth, OD600, 24 h; higher = more signal, called active from +8 up or from −8 down

z-score, inactive:
O=C1C[C@@](C(=O)O)(c2ccc([N+](=O)[O-])cc2)[C@@H](c2ccc(CO)cc2)N1CC12CC3CC(CC(C3)C1)C2 1.08, O=C1C[C@@](C(=O)NCc2ccccc2)(c2ccc([N+](=O)[O-])cc2)[C@@H](c2ccc(CO)cc2I)N1C1CCCCC1 1.88, COc1cccc(C[C@H]2C[C@@H](CO[Si](C(C)C)(C(C)C)C(C)C)N3C(=O)[C@]4(C(C)=O)O[C@]23[C@H]2C(=O)N(C)C(=O)[C@H]24)c1 0.979, COCC(=C=CC[C@@H](O)c1ccccc1OCCO)C[C@@H](O)COCc1ccccc1 -2.04, COC(=O)C(CC#Cc1ccc2c(c1)[C@]1(C(=O)N2)[C@H](C(=O)N2CCc3cc(OC)c(OC)cc3C2)[C@H]2C(=O)O[C@H](c3ccccc3)[C@H](c3ccccc3)N2[C@@H]1c1ccc(O)cc1)C(=O)OC 3.33, CN1C(=O)C2C=CC(C(O)COCc3ccccc3)N(Nc3ccccc3)C2C1=O (configuration not stated) 0.328, Cc1ccccc1C(O)C1C=CC2C(=O)N(Cc3ccccc3)C(=O)C2N1n1cnnc1 (configuration not stated) -0.226
